About 2,000 (36%) of roughly 5,500 compounds were called active. Roughly 18% stayed inconclusive and do not appear here. Cut-off read from the data, not from the text of the source: active = normalized growth mostly below about 0.91 (no sharp cut-off); inconclusive = no clear call, values can overlap the other calls; inactive = mostly above about 0.92. This is one part of the list.
Assay: chemical genetic growth profiling, strain panel (AID 1159580);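 note: tested at 20 µM; growth read once vehicle control cultures reached saturation at 30 °C; 1 = growth at the plate median or of vehicle wells; lower values mean less growth of the strain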
Details: S. cerevisiae deletion strains, growth OD

Measured: normalized growth

Nc1ccc(C(=O)O)c(O)c1 (tested in a mixture with another compound)
inactive: locus YBR021W, strain FUR4, active compounds read low 1 | locus YBR229C, strain ROT2, active compounds read low 0.988 | locus YCL029C, strain bik1, active compounds read low 0.993 | locus YDL035C, strain GPR1, active compounds read low 0.989 | locus YDL074C, strain BRE1, active compounds read low 1.01 | locus YDL101C, strain DUN1, active compounds read low 0.995 | locus YDL134C, strain PPH21, active compounds read low 0.994 | locus YDL185W, strain tfp1, active compounds read low 0.993 | locus YDL192W, strain arf1, active compounds read low 0.988 | locus YDR101C, strain arx1, active compounds read low 1.02 | locus YDR162C, strain NBP2, active compounds read low 0.995 | locus YDR318W, strain mcm21, active compounds read low 0.992 | locus YDR388W, active compounds read low 0.981 | locus YDR502C, strain sam2, active compounds read low 1.02 | locus YEL061C, strain CIN8, active compounds read low 0.994 | locus YER110C, active compounds read low 0.976 | locus YER155C, strain BEM2, active compounds read low 0.999 | locus YER167W, strain BCK2, active compounds read low 0.985 | locus YGL078C, strain dbp3, active compounds read low 0.992 | locus YGL086W, strain mad1, active compounds read low 1.03 | locus YGL248W, strain PDE1, active compounds read low 0.994 | locus YGR135W, strain pre9, active compounds read low 0.945 | locus YGR252W, strain gcn5, active compounds read low 0.963 | locus YHR030C, strain SLT2, active compounds read low 0.993 | locus YHR079C, strain IRE1 (second series), active compounds read low 0.98 | locus YHR094C, strain hxt1, active compounds read low 0.977 | locus YHR129C, strain ARP1, active compounds read low 0.998 | locus YHR200W, strain rpn10, active compounds read low 0.988 | locus YIL066C, strain RNR3, active compounds read low 0.996 | locus YIL073C, strain SPO22, active compounds read low 1.01 | locus YIL125W, strain kgd1, active compounds read low 0.988 | locus YIR030C, strain dcg1, active compounds read low 0.979 | locus YJL095W, strain BCK1, active compounds read low 1.02 | locus YJL134W, strain LCB3, active compounds read low 0.994 | locus YJL168C, strain set2, active compounds read low 0.976 | locus YJL187C, strain SWE1 (second series), active compounds read low 1.01 | locus YJR043C, strain POL32, active compounds read low 0.981 | locus YJR075W, strain HOC1, active compounds read low 0.988 | locus YKL009W, strain mrt4, active compounds read low 1 | locus YKL068W, active compounds read low 0.992 | locus YKL085W, strain MDH1 (second series), active compounds read low 0.984 | locus YKL085W, strain MDH1, active compounds read low 0.984 | locus YKL190W, strain CNB1, active compounds read low 0.998 | locus YKR001C, strain vps1, active compounds read low 0.998 | locus YLR039C, strain RIC1, active compounds read low 1.06 | locus YLR058C, strain SHM2, active compounds read low 0.989 | locus YLR102C, strain apc9, active compounds read low 0.983 | locus YLR262C, strain YPT6, active compounds read low 1.02 | locus YLR268W, strain sec22, active compounds read low 0.992 | locus YLR330W, strain CHS5, active compounds read low 0.994 | locus YLR342W, strain FKS1 (second series), active compounds read low 0.968 | locus YLR371W, strain rom2, active compounds read low 0.977 | locus YLR418C, strain cdc73, active compounds read low 0.957 | locus YML016C, strain PPZ1, active compounds read low 0.99 | locus YML032C, strain rad52, active compounds read low 0.994 | locus YML124C, strain tub3, active compounds read low 0.989 | locus YMR078C, strain ctf18, active compounds read low 0.978 | locus YMR223W, strain ubp8, active compounds read low 0.964 | locus YMR307W, strain GAS1, active compounds read low 0.909 | locus YNL067W, strain RPL9B, active compounds read low 1.02 | locus YNL128W, strain TEP1, active compounds read low 0.995 | locus YNL153C, strain GIM3, active compounds read low 1.04 | locus YNL233W, strain BNI4, active compounds read low 1.01 | locus YNL250W, strain rad50, active compounds read low 0.981 | locus YNL271C, strain bni1, active compounds read low 0.991 | locus YNL298W, strain CLA4, active compounds read low 0.983 | locus YNL307C, strain MCK1, active compounds read low 0.981 | locus YNR052C, strain pop2, active compounds read low 0.991 | locus YOL006C, strain TOP1, active compounds read low 1.08 | locus YOL012C, strain htz1 0.929 | locus YOL147C, strain pex11, active compounds read low 0.988 | locus YOR061W, strain CKA2, active compounds read low 0.993 | locus YOR069W, strain VPS5, active compounds read low 0.988 | locus YOR136W, strain idh2, active compounds read low 0.987 | locus YOR144C, strain elg1, active compounds read low 0.977 | locus YOR184W, strain ser1, active compounds read low 0.971 | locus YOR316C, strain cot1, active compounds read low 0.986 | locus YPR119W, strain clb2, active compounds read low 0.984 | locus YPR141C, strain kar3, active compounds read low 0.984 | locus YPR163C, strain tif3, active compounds read low 0.979 | locus YPR167C, strain met16, active compounds read low 0.981 | strain wtn01, active compounds read low 1.01
